An excerpt weighted towards active compounds, which were near 3.8% of everything screened.
PfHsp90 yeast 2: growth inhibition of yeast expressing Plasmodium Hsp90 | S. cerevisiae expressing PfHsp90, BacTiter-Glo ATP, 48 h; yeast lacking PDR1 and PDR3 efflux regulators | inhibition, % at 9.4 µM | 0.32% of 310,000 active | AID 504621;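 active means every replicate shows inhibition above about 80%, whatever the replicate mean, limit read from the data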;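 further: 0% = DMSO neutral controls and 100% = 20 µM radicicol positive controls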
tim10-1 inh: tim10-1 yeast growth inhibition. S. cerevisiae tim10-1 ts strain growth, BacTiter-Glo, 24 h. inhibition, % at 20 µM. 2.2% of 330,000 active. AID 463190;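 active means inhibition of at least 40%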;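 further: mutant grown at 25 °C; 0% = DMSO wells with yeast and 100% = wells holding no yeast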
Beta2AR agonist: activates human beta-2 adrenergic receptor causing internalization; AID 504454; response, % (test concentration not listed); Am2.2-beta2AR cells, FAP receptor internalization, flow cytometry; P07550; 0.43% of 340,000 active;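 active means response above a set limit, near 3 SD of response in nonfluorescent compounds, cut at about 42% in these data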
Target sequence (P07550 whole entry, looked up): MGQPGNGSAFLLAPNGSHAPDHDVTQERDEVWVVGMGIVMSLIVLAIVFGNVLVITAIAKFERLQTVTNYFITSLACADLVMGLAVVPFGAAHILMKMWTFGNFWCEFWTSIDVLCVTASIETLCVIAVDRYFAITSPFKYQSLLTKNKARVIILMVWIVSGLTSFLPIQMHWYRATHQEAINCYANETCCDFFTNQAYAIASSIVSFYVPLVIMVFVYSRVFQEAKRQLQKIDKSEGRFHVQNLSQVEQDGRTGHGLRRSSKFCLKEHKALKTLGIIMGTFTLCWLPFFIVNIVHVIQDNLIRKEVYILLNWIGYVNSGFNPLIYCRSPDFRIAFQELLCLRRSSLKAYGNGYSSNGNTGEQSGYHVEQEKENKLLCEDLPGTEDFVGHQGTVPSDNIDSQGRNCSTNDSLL
TIM10 inh: TIM10 yeast growth inhibition; S. cerevisiae TIM10 strain growth, BacTiter-Glo luminescence, 24 h; inhibition, % at 10 µM; 1.4% of 330,000 active;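 active means inhibition of 40% or more at the single tested concentration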;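 further: wild-type TIM10 isogenic control strain grown at permissive 25 °C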
tim23-1 inh: tim23-1 yeast growth inhibition; inhibition, % at 20 µM; S. cerevisiae tim23-1 growth, BacTiter-Glo luminescence, 24 h; 1.3% of 330,000 active;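 active means growth inhibition of the mutant yeast at or above 50%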;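 further: temperature-sensitive mutant grown at 25 °C; plate controls were DMSO-treated mutant yeast for no effect and medium wells lacking yeast for full effect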
tim10-1 confirm: tim10-1 yeast growth inhibition, confirmed | shares compounds with tim10-1 inh | S. cerevisiae tim10-1 ts strain growth, BacTiter-Glo, 24 h | inhibition, % at 20 µM | 56% of 7,400 active | AID 463213;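 active means inhibition of yeast growth at or above a set limit in either of two repeat tests at 20 µM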;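 further: tim10-1 mutant grown at permissive 25 °C to find synthetic lethal compounds; 0% = DMSO yeast wells and 100% = medium wells without yeast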
Starred values were filed as active, the others as inactive; / = no result given.

SMILES | PfHsp90 yeast 2 | tim10-1 inh | Beta2AR agonist | TIM10 inh | tim23-1 inh | tim10-1 confirm
COc1ccc(Cl)cc1Nc1nc(N)nc(C(F)(F)F)n1 | / | 48* | -13 | 26 | 17 | 14
Cc1ccc2cc(C)c3nnc(SCC(=O)c4cccs4)n3c2c1C | 5 | 40* | -4 | 16 | 38 | 15
Cc1ccc(-c2noc(CN(C(=O)C(c3ccccc3)c3ccccc3)C(C)C)n2)cc1 | 8 | 41* | -3 | 17 | 16 | 25
CC(C)C[C@@H](C(=O)N[C@@H](C(=O)O)c1ccccc1)N1C(=O)N2CCc3c([nH]c4ccccc34)[C@@]2(C)C1=O | 29 | 17 | -3 | 17 | 24 | /
COCCCNC(=O)c1c(N)n(/N=C/c2cccs2)c2nc3ccccc3nc12 | 1 | 42* | 23 | 28 | 15 | -3
COc1ccccc1-c1nn2c(C3COc4ccccc4O3)nnc2s1 (stereo not given) | / | 46* | 6 | 35 | 46 | 48*
Cc1ccc(NC(=O)c2sc(Cl)nc2C)c(C)c1 | 9 | -9 | 7 | -5 | 8 | /
Cc1cc(Nc2cccc(F)c2)nc(-c2ccccc2O)n1 | -85 | 43* | 12 | 37 | 33 | 43*
O=C(Nc1ccn(CCCNCc2ccc3c(c2)OCO3)c(=O)n1)OCc1ccccc1 | 6 | / | -2 | / | / | /
CCOc1ccc(N(CC(=O)Nc2ccc(OC)cc2)C2=NC3CS(=O)(=O)CC3S2)cc1 (stereo not given) | 4 | 5 | 11 | -1 | -9 | /
CCn1c(C)c(C(C)=O)c(N2CCN(c3cccc(Cl)c3)CC2)nc1=S | -20 | 44* | -11 | 9 | 13 | 16
CCCN1CCN(CC(=O)NCC(=O)Nc2cccc(C)c2C)CC1 | / | -1 | -10 | 1 | 9 | /
Cc1cc(-c2ccc(C)c(S(=O)(=O)NCc3ccc(Br)cc3)c2)on1 | 12 | 43* | -8 | 0 | 46 | -7
N#Cc1cc(C(=O)c2ccccc2OCC(=O)Nc2ccccc2Cl)cn(C2CCCCC2)c1=O | -22 | 43* | -12 | 8 | 26 | 18
COc1ccc(-c2cc(-c3cccs3)nc3sc(C#N)c(N)c23)cc1 | -33 | 35 | -12 | 17 | 28 | /
Cc1cccc(NC(=O)CSc2nc3ccccc3c3nc(CCc4c(C)n[nH]c4C)nn23)c1 | / | 41* | 25 | 10 | 11 | 14
Cc1ccc2c(c1)N(CC(=O)NCCC1=CCCCC1)C(=O)c1cccnc1O2 | -15 | 15 | -5 | 1 | 19 | /
O=C(Nc1ccc(F)cc1F)c1cccc(S(=O)(=O)N2CCCCC2)c1 | / | 46* | 4 | 12 | 41 | 22
N#Cc1ccccc1NC(=O)CSc1nnc(-c2ccccc2O)n1-c1ccccc1 | / | 42* | -19 | 12 | 23 | 16
COc1ccc(/C(N)=N/OC(=O)c2ccc(OC)c([N+](=O)[O-])c2)cc1OC | 11 | 37 | 16 | 10 | 11 | /
O=C(COC(=O)c1ccc(Cl)c([N+](=O)[O-])c1)NC1CCCC1 | 18 | -1 | 10 | 11 | 4 | /
O=S(OCCN1CCOCC1)C(c1ccccc1)c1ccccc1 (stereo not given) | / | / | -9 | / | / | /
COc1cc2ccccc2cc1C(=O)N(CCN(C)C)c1nc2ccc(Br)cc2s1 | 10 | 54* | 5 | 33 | 18 | -9
CC(C)(C)c1ccc(-c2csc(NNC3=NCCCCC3)n2)cc1 | -7 | 45* | -2 | 23 | 37 | 22
N#Cc1c(-n2cccc2/C=N/O)sc2c1CCCC2 | 15 | 41* | -5 | -17 | 41 | 43*
SMILES | PfHsp90 yeast 2 | tim10-1 inh | Beta2AR agonist | TIM10 inh | tim23-1 inh | tim10-1 confirm
CNC(=O)COC(=O)/C=C/c1cn(-c2ccccc2)nc1-c1ccc2c(c1)OCCO2 | / | 41* | 5 | 21 | 11 | 29*
O=S(=O)(c1ccccc1)N1CCC(=NO)CC1 | -1 | 9 | 2 | -17 | 13 | /
CC(C)c1ccc(/C=C/C(=O)N2CCCCCC2)cc1 | -22 | 43* | -3 | 16 | 32 | 14
C#CCOCCOCCOCCNc1nc(N2CCN(C(=O)CCCCCCCCCCNC(=O)Cn3cc(C[C@@H](C)O)nn3)CC2)nc(N2CCN(C(=O)CCCCCCCCCCNC(=O)Cn3cc(C[C@@H](C)O)nn3)CC2)n1 | -3 | 4 | 15 | -5 | 6 | /
CCCn1c(C(O)c2cccc(OC)c2)nc2ccccc21 (stereo not given) | -6 | 16 | 1 | 9 | 13 | /
COc1ccc(Nc2c3ccccc3nc3ccccc23)cc1 | 38 | -20 | -24 | -19 | -1 | /
FC(F)(F)c1nc2ccccc2c2nc3ccccc3n12 | 3 | 41* | -8 | 12 | 1 | 19
Cc1cc(/C=C2\SC(=S)NC2=O)c(C)n1-c1cccc(O)c1 | 94* | 10 | -5 | 1 | 27 | /
Cc1ccc(NC(=S)Nc2ccc(Cl)c(Cl)c2)c(OC(F)F)c1 | 12 | 61* | 19 | 32 | 48 | 38*
CCOc1cc(N2CCOCC2)c(OCC)cc1NC(=O)C(NC(=O)c1c(F)cccc1F)C(C)C (stereo not given) | 8 | / | 26 | / | / | /
Cc1ccc(C(=O)O)cc1N1C(=O)c2cccc3c([N+](=O)[O-])ccc(c23)C1=O | -24 | 8 | 11 | 2 | 12 | /
COc1ccc2c(c1)c1ncn(CCN3CCCC3)c(=O)c1n2C | -21 | 17 | -4 | -21 | 4 | /
CC(C)Cn1c(=O)c2c(nc3n2CC(C)CN3Cc2ccccc2)n(C)c1=O (stereo not given) | -27 | 40* | -9 | 8 | 30 | 7
COc1ccccc1-c1cc2ccccc2[nH]1 | -19 | 51* | -7 | 18 | 29 | 33*
c1ccc2c(c1)CNc1ccccc1-2 | / | / | -2 | / | / | /
CNC(=O)c1nc(C)n(-c2ccc(Cl)cc2Cl)n1 | 0 | 1 | 4 | 6 | 3 | /
CCOC(=O)c1c(C)oc2c1cc(O)c1ccccc12 | -11 | 0 | -5 | -9 | -2 | /
COc1ccc(-c2nc(-c3cccs3)c(-c3cccs3)[nH]2)cc1OC | -6 | 50* | 11 | 36 | 7 | 36*
CCOC(=O)c1ccc(N2C(=O)CC(N3CCC(Nc4ccc(F)cc4)CC3)C2=O)cc1 (stereo not given) | 128* | 57* | 1 | 35 | 15 | 50*
CC(C)C(=O)N1CCN(c2ccc(NC(=O)c3cccs3)cc2Cl)CC1 | 24 | -14 | 6 | 24 | 34 | /
Cc1ccccc1N1CCN(C2CCCN(C(=O)c3noc4c3CCCC4)C2)CC1 (stereo not given) | -23 | 24 | 9 | 12 | 25 | /
O=C(Nc1ccccc1Cl)Nc1ccccc1Cl | -10 | 8 | 0 | -10 | 0 | /
